# VP16 counter – VP16 counterscreen qHTS for inhibitors of ROR gamma transcriptional activity | Drosophila S2 Gal4-VP16 UAS-luciferase, luminescence, 20 h | Potency, µM (series often up to 53.6 µM), for inactives: at the highest dose activity, negative = inhibition, most hits filed as inhibitors | 3.5% of 310,000 active;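 note: Gal4-VP16 expression switched on by copper sulfate through the metallothionein promoter; % is set by controls: 0 for no effect and ±100 for the full control effect; nearly all actives have a fitted effect of over 50% in size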
# SW480 rerep – A quantitative high throughput screen for small molecules that induce DNA re-replication in SW480 colon adenocarcinoma cells; Potency, µM (series often up to 46.1 µM), without a hit: at the highest dose re-replication activation, actives largely listed as activators; 1.8% of 340,000 active; AID 624297, 2012; SW480 DNA re-replication, Hoechst DNA content imaging, 48 h; note: % of control where 0% means no effect; nearly all actives have a fitted effect of over 55% in size
#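 First, 250 cells per well were seeded. Next, compound or vehicle (23 nL) was pinned in, plates sat 48 hr at 37 C. Finally Hoechst was added for 40 min before fluorescence scanning.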
# RORgamma inh – qHTS for inhibitors of ROR gamma transcriptional activity. AID 2551, 2010. Nuclear receptor ROR-gamma (Mus musculus), P51450. 5.4% of 310,000 active. Drosophila S2 Gal4-RORgamma UAS-luciferase reporter, 20 h. Potency, µM (top dose mostly 53.6 µM), without a hit: at the highest dose activity change, negative = inhibition, usual class: inhibitors; note: % is set by controls: 0 for no effect and ±100 for the full control effect; nearly all actives have a fitted effect of over 60% in size
# Target sequence (P51450 whole entry, looked up, the tested form may be a part): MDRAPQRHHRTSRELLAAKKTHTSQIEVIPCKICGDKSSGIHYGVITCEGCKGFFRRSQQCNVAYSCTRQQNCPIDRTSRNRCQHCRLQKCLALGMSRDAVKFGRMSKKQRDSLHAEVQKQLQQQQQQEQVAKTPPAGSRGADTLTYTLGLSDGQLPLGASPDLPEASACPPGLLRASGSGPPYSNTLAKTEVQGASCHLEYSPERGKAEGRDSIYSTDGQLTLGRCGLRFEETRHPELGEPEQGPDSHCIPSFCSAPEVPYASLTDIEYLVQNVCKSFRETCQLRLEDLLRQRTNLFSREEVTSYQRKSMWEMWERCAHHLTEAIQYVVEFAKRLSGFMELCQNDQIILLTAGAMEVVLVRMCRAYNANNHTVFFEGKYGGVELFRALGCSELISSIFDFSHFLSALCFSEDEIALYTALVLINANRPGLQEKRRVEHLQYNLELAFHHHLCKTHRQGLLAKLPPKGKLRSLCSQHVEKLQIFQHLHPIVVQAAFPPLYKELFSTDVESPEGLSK
#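 Compounds are pin-transferred onto Drosophila Schneider cells expressing a copper-inducible Gal4–ROR gamma transactivation domain fusion. After 1 hr, copper sulfate is added to 700 uM final; luciferase is read 20 hr later.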
# KB-3-1 tox – qHTS assay for MDR1-selective chemotherapeutics: Primary screen using the parental adenocarcinoma cell KB-3-1; AID 1347075, 2019; 1.4% of 400,000 active; Potency, µM (series often up to 46.1 µM), usual class: cytotoxic; KB-3-1 viability, CellTiter-Glo ATP luminescence, 72 h; note: % is set by controls: 0 for no effect and ±100 for the full control effect; nearly all actives have a fitted effect of over 60% in size
#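 Multi-concentration cytotoxicity screen in KB-3-1 cells grown in DMEM lacking phenol red with 10% FBS. After 72 h at 37 °C with compound, ATP-dependent luminescence was recorded.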
# MCF10A rerep – A quantitative high throughput screen for small molecules that induce DNA re-replication in MCF 10a normal breast cells; MCF 10A DNA re-replication, Hoechst nuclear intensity, 48 h; Potency, µM (doses to about 46.1 µM), without a hit: at the highest dose activity, positive = re-replication, actives largely listed as activators; 2.9% of 350,000 active; AID 624296, 2012; note: % of control where 0% means no effect; nearly all actives have a fitted effect of over 50% in size
# KB-V1 MDR tox – qHTS assay for MDR1-selective chemotherapeutics: Primary screen using the drug-selected MDR subline cells KB-V1; KB-V1 MDR cells viability, CellTiter-Glo, 72 h; Potency, µM (titrated, usually from 46.1 µM), usual class: cytotoxic; 3.4% of 400,000 active; note: % is set by controls: 0 for no effect and ±100 for the full control effect; nearly all actives have a fitted effect of over 60% in size
#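 Cytotoxicity via CellTiter-Glo luminescence after 72 h compound exposure at 37 degrees C. Cells: drug-selected KB-V1 line, DMEM phenol-red free plus 10% FBS. Compounds tested at multiple concentrations; normalized data fitted to concentration-effect curves.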
# * hit, by the source's call; i = inactive; ? = inconclusive; · = no result shown. Hits are enriched below; roughly 10% of the tested compounds scored in any of these assays. Calls come from the whole dose curve; as a rule, active = well fitted curve in the direction sought with a large enough effect; inconclusive = small, poorly fitted or top-dose-only effect, or another doubt; inactive = no such curve, though single readings can be large; an effect the other way counts as inactive or inconclusive. Potency is the fitted concentration of half-maximal effect.
SMILES,VP16 counter,SW480 rerep,RORgamma inh,KB-3-1 tox,MCF10A rerep,KB-V1 MDR tox
O=C(CNC(=O)c1ccccc1)OCC(=O)c1ccc2ccccc2c1,·,·,·,i,·,i
O=C(NNC(=S)NC(=O)c1cccnc1)c1ccc(Cl)cc1,?,5.9%,10µM*,i,3.9%,?
CN(c1ccccc1)S(=O)(=O)c1cccc(C(=O)Nc2ccc3c(c2)CCC3)c1,0.4%,?,?,?,-21.2%,5.8µM*
CCOC(=O)Cc1csc(-n2sc3ccccc3c2=O)n1,?,20.4%,11.2µM*,i,?,i
O=C(Nc1cccc(S(=O)(=O)NCc2ccco2)c1)c1cc(-c2ccc(F)cc2)nc2ccccc12,1.3%,?,?,?,14.4%,?
COc1ccccc1C(=O)Nc1ccc(NC(=O)c2ccco2)cn1,-2.0%,-12.3%,26.6%,i,-0.4%,i
Nc1c(-c2ccccc2)c(CSc2nc3ccccc3[nH]2)nn1-c1cccc(Cl)c1,?,?,?,23.1µM*,?,?
COC(=O)c1ccccc1NC(=S)N1CCN(c2ccccn2)CC1,-10.7%,12.3%,-14.2%,i,-1.9%,i
COC(=O)/C=C1\SC(=Nc2ccc(OC)cc2)NC1=O,-9.1%,-10.3%,-16.9%,i,3.66µM*,i
COc1cccc(C(=O)/C=C/c2ccc(SC)cc2)c1,-1.9%,?,-25.0%,i,?,i
CCn1cc(C(=O)N2CCN(c3cccc(C)c3C)CC2)c2cc(OC)c(OC)cc2c1=O,·,·,·,i,·,i
COc1ccccc1NC(=O)c1sc(NC(=O)c2ccco2)c(C#N)c1C,-4.9%,?,-28.2%,i,16.4µM*,i
CCN(CC(=O)Nc1c(Cl)cccc1Cl)C(=O)C1CCN(c2ncnc3sc(C)c(C)c23)CC1,·,-1.3%,·,i,3.3%,i
Cc1cccc(N(CC(=O)N2CCCCCC2)S(C)(=O)=O)c1,5.1%,11.1%,7.9%,i,-1.3%,i
CCC1(C)Cc2nc(Cl)c(C#N)cc2CO1 (stereo not given),-3.8%,-3.4%,3.7%,i,-2.7%,i
CC(C)C(NC(=O)c1ccccc1)C(=O)NC1=NCCS1 (stereo not given),10.0%,7.8%,-29.8%,i,?,i
C=CCN(CC=C)C(=O)C(=O)c1cc(C)n(-c2ccc([N+](=O)[O-])cc2)c1C,-5.4%,-7.0%,?,i,-7.2%,7.31µM*
Cc1cc(Sc2nnc(N)s2)c2ccccc2n1,11.2µM*,-0.4%,7.94µM*,i,?,i
O=C(O)c1ccc2c(c1)C(=O)N([C@H](Cc1ccc(-c3ccccc3)cc1)C(=O)O)C2=O,4.0%,·,1.4%,·,·,·
CCOc1ccc(CSCCNC(=S)Nc2ccccc2)cc1,4.47µM*,0.0%,6.31µM*,i,0.3%,?
O=C(N/N=C/C=C\c1ccc([N+](=O)[O-])cc1)c1cccnc1,?,-2.7%,5.62µM*,i,0.5%,?
CCC(c1nnc(SCC(=O)NCCc2ccc(OC)c(OC)c2)n1Cc1ccccc1)N(C)C (stereo not given),8.0%,-5.3%,3.6%,i,0.651µM*,i
COc1ccccc1/C=C/C(=O)Nc1ccc2c(c1)OCCO2,-24.0%,16.4µM*,1.58µM*,5.17µM*,13µM*,20.6µM*
Cc1ccc(NC2=C(CC(=O)O)C(c3ccc(F)cc3)N(c3ccc(C)cc3)C2=O)cc1 (stereo not given),·,·,·,i,·,i
CC(=O)Nc1ccc(-c2ccnc3c2CC(C)(C(=O)NCc2ccco2)O3)cc1 (stereo not given),·,·,·,10.3µM*,·,i
O=C(Nc1ccccc1Br)C1CC(=O)N(c2ccc3c4c(cccc24)CC3)C1 (stereo not given),-3.7%,?,39.8%,4.61µM*,20.6µM*,?
